# Only some compounds are listed: those with a hit (about 11% of all), similar ones and a draw of the others.
# ALDH1A1 block: ALDH1A1 (human) enzyme inhibition. AID 1030. Purified ALDH1A1, NADH fluorescence, propionaldehyde substrate. actives 7.3% (n = 220,000). P00352. Potency, µM (titrated, usually from 75.3 µM), without a hit: at the top dose activity, negative = inhibition, actives largely listed as inhibitors; active means well fitted inhibition curve with a large enough effect, not every such curve was filed as active; inconclusive means small, poorly fitted or top-dose-only effect, or another doubt; inactive means no such curve, though single readings can be large or run the other way;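 further: potency means the concentration at half of the fitted maximal effect; plate controls were no enzyme wells and a reference inhibitor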
# Target sequence (P00352 whole entry, looked up): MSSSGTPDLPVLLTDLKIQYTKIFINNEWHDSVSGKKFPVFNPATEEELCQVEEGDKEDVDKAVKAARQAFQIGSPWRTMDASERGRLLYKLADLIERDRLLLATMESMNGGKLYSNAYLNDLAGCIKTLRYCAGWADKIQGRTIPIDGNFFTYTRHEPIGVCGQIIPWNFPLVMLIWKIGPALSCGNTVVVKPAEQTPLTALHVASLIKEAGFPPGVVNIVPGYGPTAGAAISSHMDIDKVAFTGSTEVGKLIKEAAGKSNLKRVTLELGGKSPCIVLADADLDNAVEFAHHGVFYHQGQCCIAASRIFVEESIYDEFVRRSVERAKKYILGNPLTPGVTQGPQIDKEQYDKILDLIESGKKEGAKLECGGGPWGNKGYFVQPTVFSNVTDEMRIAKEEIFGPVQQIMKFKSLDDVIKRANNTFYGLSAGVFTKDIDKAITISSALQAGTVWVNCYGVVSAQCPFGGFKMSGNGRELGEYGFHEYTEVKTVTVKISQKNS
# HPGD block: blocks human HPGD enzyme activity; actives 4.3% (n = 150,000); Potency, µM, inactives show at the highest dose activity change, negative = inhibition, actives largely listed as inhibitors; purified HPGD, NADH fluorescence kinetic, PGE2 substrate; active means well fitted inhibition curve with a large enough effect, not every such curve was filed as active; inconclusive means small, poorly fitted or top-dose-only effect, or another doubt; inactive means no such curve, though single readings can be large or run the other way; further: potency means the concentration at half of the fitted maximal effect; on the % scale 0 is the no-effect control and ±100 the full control effect
# Target sequence (P15428 whole entry, looked up): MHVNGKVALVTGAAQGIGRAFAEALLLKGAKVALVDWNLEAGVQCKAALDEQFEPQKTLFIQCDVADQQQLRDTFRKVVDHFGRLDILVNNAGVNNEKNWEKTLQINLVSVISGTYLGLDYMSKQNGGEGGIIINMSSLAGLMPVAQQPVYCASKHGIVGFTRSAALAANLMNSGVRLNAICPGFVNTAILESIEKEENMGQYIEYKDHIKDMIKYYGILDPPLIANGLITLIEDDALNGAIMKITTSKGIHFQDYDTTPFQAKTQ
#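 NADH formation kinetics: reaction with 30 uM PGE2 and 1 mM NAD+ (final), 20 nM enzyme, Tris-HCl pH 8 with Tween 20, after 15 min compound preincubation at room temperature. Fluorescence change, last versus first of five reads.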
# HTT cytoprotect: cytoprotection in Huntington HTT-Q103 PC12 cell model. PC12 HTT-Q103 induced, cytoprotection, ATP luminescence, 40 h. Potency, µM (doses to about 56.4 µM), for inactives: cytoprotection (ATP increase), actives largely listed as activators. actives 0.14% (n = 230,000); further: potency means the concentration at half of the fitted maximal effect; % of control where 0% means no effect; nearly all actives have a fitted effect of over 45% in size
#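 Quantitative HTS on tebufenozide-induced (100 nM) PC12 cells expressing HTTQ103 exon 1–GFP; compounds tested as a concentration series; survival measured via cellular ATP.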
# CBFb RUNX1 block: CBF-beta/RUNX1 interaction disruption. Potency, µM (top dose mostly 59.8 µM), for the others: at the top dose activity, negative = inhibition, usual class: inhibitors. AlphaScreen CBFb-His/RUNX1-biotin binding, biochemical. 230,000 tested, under 10 active. Q01196+Q13951; further: % of control where 0% means no effect
#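 Bead-based AlphaScreen assay; binding partners His-tagged CBF-beta and biotinylated RUNX1 at 30 nM each. Compound exposure 15 min after a 20-min protein preincubation; bead step 90 min; all steps at room temperature.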
# PNC inhibitor: inhibitors of perinucleolar compartment assembly; AID 2417; activity change (PNC), negative = inhibition, % at 10 µM; actives 3.1% (n = 140,000); PC3M PTB-GFP, PNC prevalence imaging, 16 h; stronger effect = lower value;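 active means readout at or below -70, meaning at least 70% loss of cells showing the perinucleolar compartment, a nuclear body marking cancer cells; inconclusive means readout between -30 and a set limit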;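 further: plate controls were DMSO wells for no effect and camptothecin positive control wells for full effect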
#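 Read-out is percentage of cells bearing a perinucleolar compartment, from automated 20x imaging of fixed, Hoechst-stained PC3M PTB-GFP cells. Cells were seeded 4 h, then exposed 16 h to compound (23 nl of library stock) in duplicate plates.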
# HTT aggregate: reduces HttQ103-GFP aggregates in PC12 cells; Potency, µM (top dose mostly 46.1 µM), inactives show top-dose activity change, negative = inhibition, most hits filed as inhibitors; AID 1688; PC12 HttQ103-GFP aggregates, Acumen cytometry, 40 h; actives 1.1% (n = 220,000); further: potency means the concentration at half of the fitted maximal effect; on the % scale 0 is the no-effect control and ±100 the full control effect; nearly all actives have a fitted effect of over 60% in size
#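 Using laser scanning cytometry, GFP-positive aggregates were counted after lysis of PC12 cells induced with 100 nM tebufenozide to express HTT exon 1 Q103–GFP. Compounds were tested in titration.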
# The depositor's hits bear a star; ? = inconclusive; . = not tested or not shown; ! = not active in a repeat; [ ] = remark or other dose. Unless noted, the call rests on the fitted dose curve; in most records, active means well fitted curve in the direction sought with a large enough effect; inconclusive means small, poorly fitted or top-dose-only effect, or another doubt; inactive means no such curve, though single readings can be large; an effect the other way counts as inactive or inconclusive.
SMILES,ALDH1A1 block,HPGD block,HTT cytoprotect,CBFb RUNX1 block,PNC inhibitor,HTT aggregate
COC(=O)c1ccc(CC(=O)c2nc3ccccc3s2)cc1,4.5%,-8.2%,15.8%[10 µM],0.5%,-25.7,-11.5%
Cc1cc(C)cc(N(CC(=O)O)S(=O)(=O)c2cccnc2)c1,.,.,-7.7%,.,.,.
O=C1CC(N2CCN(Cc3ccc4c(c3)OCO4)CC2)C(=O)N1c1cccc(Cl)c1 (centres undefined),?,-5.0%,-13.9%,-2.6%,-6.0,16.2%
Cn1c(=O)n(C)c2cc(NS(=O)(=O)c3ccc(C(C)(C)C)cc3)ccc21,0.562µM*,.,6.1%[10 µM],7.2%,.,12.7%[9.22 µM]
Cc1ccc(NC(N)=S)cc1C,-3.2%,-9.3%,13.0%[10 µM],-4.2%,-125.2*,6.2%
COCC(=O)N1CCC2(CCCN(c3ccncc3)C2)CC1,1.6%,-4.7%,26.9%,.,.,.
CN(C)S(=O)(=O)Nc1ccc(Oc2ccccc2)cc1,-0.4%,12.6µM*,10.7%,1.9%,14.4,?
O=C1OC(/C=C/c2ccc(Cl)cc2Cl)=NC/1=C\c1cccs1,3.16µM*,-6.7%,4.1%[10 µM],-1.2%,-27.0,6.5%
O=C(NNS(=O)(=O)c1ccc(Br)cc1)c1csnn1,2.5%,.,.,5.9%,.,3.7%
COc1ccc(NC(=O)c2cn3c(nc4ccccc43)c(C#N)c2C)cc1,.,.,2.7%[10 µM],6.4%,.,-12.6%[9.22 µM]
Cc1ccc(S(=O)(=O)N2CC=C(c3ccc(F)cc3)CC2)cc1,9.2%,-13.8%,-8.8%[1.9 µM],1.5%,-80.3*,-13.9%
COCCNC(=O)c1cc2cc(Cl)cc(Cl)c2oc1=O,25.1µM*,.,21.5%[10 µM],-1.5%,.,-20.5%[9.22 µM]
CCOC(=O)CCN1C(=O)[C@@H]2[C@H]3C(=CC[C@H]2C1=O)C(=O)[C@H]1O[C@H]1[C@H]3O,?,.,-2.1%[10 µM],-3.8%[13.1 µM],.,.
Cc1cc(C(F)(F)F)nn1CC(=O)Nc1ccc(Br)c2cccnc12,-7.3%,-14.3%,7.7%[10 µM],-5.3%,-100.0*,10.6%
CCc1nc(N[C@H](C(=O)O)C(C)CC)c2oc3ccccc3c2n1 (some centres undefined),0.501µM*,-6.5%,-11.1%,3.6%,25.4,-7.1%
O=C(CC1OC(=O)c2ccccc21)Nc1ccccc1N1CCOCC1 (centres undefined),-6.9%,-2.7%,-4.6%,-3.4%,?,6.5%
O=C(NC(=S)NNS(=O)(=O)c1ccccc1)c1ccc([N+](=O)[O-])cc1,?,?,19.2%[10 µM],-1.7%,?,-5.7%
C[C@@H](c1ccccc1)N1C(=O)[C@H]2[C@H]3[C@H](O)[C@H](O)C/C(=N/OCc4ccccc4)[C@H]3CC[C@@H]2C1=O,0.8%[13.5 µM],.,?,-6.6%[13.1 µM],.,.
COc1ncc2nc(C)c(=O)n(C)c2n1,-10.7%,-16.8%,6.6%,.,.,.
CC(C)OCC(O)CS(=O)(=O)Cc1ccccc1 (centres undefined),12.7%,12.6µM*,0.1%,-1.2%,33.0,-8.8%[9.22 µM]
COC(=O)C1(C(=O)OC)C[C@@H]2CON=C2[C@H]1c1ccccc1,11.2%,-10.8%,20µM*!,-5.9%,.,.
O=C(NCCc1ccccc1)C1CCN(S(=O)(=O)N2CCCCCC2)CC1,7.08µM*,.,-39.2%,3.6%,.,19.2%
O=Cc1ccc(N2CCCCCC2)cc1,0.0562µM*,-29.7%,-13.0%,14.1%,-5.0,9.7%
O=C(NCSc1ccncn1)c1ccccc1,-16.6%,-28.2%,-26.6%,-2.8%,48.1,?
NS(=O)(=O)c1ccc(NC(=S)NC(=O)c2ccc(-c3ccccc3)cc2)cc1,2µM*,-29.0%,-12.8%[10 µM],-3.9%,48.3,9.7%
SMILES,ALDH1A1 block,HPGD block,HTT cytoprotect,CBFb RUNX1 block,PNC inhibitor,HTT aggregate
COc1ccc(CCNC(=O)NC2CCCCC2)cc1OC,1.5%,-10.3%,3.6%[1.9 µM],8.9%,-80.9*,-13.3%
Cc1cc2ccccc2nc1SCC(=O)Nc1nc(-c2ccccc2)cs1,7.94µM*,-8.6%,26.6%,-2.6%,?,-2.1%
CCNC(=S)NNC(=O)c1cccnc1,2.2%,-5.7%,23.6%[10 µM],7.6%,-7.1,5.5%
COc1ccc(-n2c(Cc3cccn3C)nnc2SCC(=O)Nc2cccc(NC(C)=O)c2)cc1,?,-9.8%,-37.2%,-12.0%,-5.1,23.2%
CCC/C=C(\CCC)C(NS(=O)(=O)CC12CCC(CC1=O)C2(C)C)c1ccc(C(=O)OC)cc1 (centres undefined),10µM*,22.4µM*,11.1%,4.5%,.,.
COc1ccc(-c2nc(-c3ccccc3)oc2Nc2c(C)cccc2C)cc1,0.8%,-8.4%,16.4%,4.7%,.,.
CCCc1cc(=O)n2[nH]c(-c3ccccc3)cc2n1,?,?,0.0%[10 µM],6.7%,-100.0*,-12.6%
COc1cc(C2Nn3c(nnc3-c3ccccc3OC)S2)ccc1O (centres undefined),23.8µM*,?,?,11.9%,-15.4,7.4%
CCc1cc2c(Sc3nc4ccccc4s3)ncnc2s1,20µM*,25.1µM*,8.1%,9.2%,27.3,-13.7%
Cc1ccc(C(=O)Nc2ccccc2N2CCOCC2)c(C)c1,12.9%,-6.9%,.,.,.,.
O=C(CN1CCN(CCO)CC1)Nc1ccccc1,?,-12.9%,26.0%[10 µM],-3.1%,-100.0*,10.9%
Cc1ccc2nc3sc(C(=O)N4CCOCC4)c(N)c3cc2c1,-10.6%,25.1µM*,-123.0%,0.7%,-11.0,11.0%
CN(C)c1ccnc2sc3c(SCc4ccc(Cl)cc4)ncnc3c12,1.5%,15.8µM*,7.8%[10 µM],6.3%,20.7,-10.0%
COc1ccc(CCNC(=O)c2csc3c2CCCC3)cc1,0.794µM*,.,-19.5%,?,.,-13.0%
COc1ccc(C(=O)CC(=O)C(=O)NCCc2cccc(C)c2)cc1,2.24µM*,-23.8%,11.1%[10 µM],-7.8%,33.6,?
CC(C)c1ccc(O)c(N)c1,28.2µM*,-20.7%,26.2%,10.8%,16.8,?
NNC(=O)c1cc(-c2cccs2)nc2ccccc12,?,.,12.0%[10 µM],-3.0%,.,-6.6%[9.22 µM]
CCCCCC(=O)/C=C/[C@@H]1[C@@H](C/C=C\CCCC(=O)O)[C@@H](O)C[C@H]1O,6.2%,-12.2%,-14.7%,9.2%,.,.
O=C(NCc1ccc(-c2nc3ccccc3s2)cc1)c1ccc(Br)o1,-6.3%,-11.1%,-6.0%[10 µM],1.6%,14.5,-11.5%

# Compound activity: PubChem, National Center for Advancing Translational Sciences (NCATS)
